Assay results published in PubChem BioAssay (NCATS).
Records with an inconclusive call do not appear. Calls of active or inactive are those of the source. Unless noted, calls come from the whole dose curve; as a rule, active = well fitted curve in the direction sought with a large enough effect; inconclusive = small, poorly fitted or top-dose-only effect, or another doubt; inactive = no such curve, though single readings can be large; an effect the other way counts as inactive or inconclusive.

Tests used:
[1] = Cell Viability - BJ (AID 421; calls by dose curve;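 note: potency is the fitted concentration of half-maximal effect; cells exposed to compound for 40 hours at 37 °C before readout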); settings: BJ fibroblast viability, qHTS
In short: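 Cytotoxicity as drop in intracellular ATP (CellTiter-Glo, 20 min RT) after 40 hr compound exposure of BJ fibroblasts at 37 °C. Titrations scaled between DMSO and 100 uM tamoxifen, Hill-fitted for AC50.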

[2] = Cell Viability - Jurkat (AID 426;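 active = dose-dependent loss of cell ATP signal giving a full or clear fitted curve, ranked by lower potency value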;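 note: potency is the fitted concentration of half-maximal effect; cells exposed to compound for 40 hours at 37 °C before ATP read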); settings: qHTS
In short: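 Cytotoxicity taken as drop in cellular ATP (CellTiter-Glo luminescence, 20 min room temperature) after 40 hr, 37C treatment of 5000 Jurkat Clone E6-1 cells per well; concentration-response fitted with Hill equation for AC50.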

[3] = Cell Viability - Hek293 (AID 427;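 active = compounds whose dose-response curve shows a full or clear partial loss of cell viability, called from curve shape rather than a numeric limit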;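 note: potency is the fitted concentration of half-maximal effect; cells exposed to compound for 40 hours at 37 °C before reading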); settings: qHTS
In short: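 Luminescent ATP content (CellTiter-Glo, 20 min at room temperature) was measured after a 40 hr, 37 °C compound exposure of HEK293 cells. AC50 values came from Hill-equation fits of qHTS concentration-response data normalized to DMSO and 100 uM tamoxifen.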

[4] = Cell Viability - HepG2 (AID 433; calls by dose curve;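 note: potency is the fitted concentration of half-maximal effect; potency for ATP loss meaning cytotoxicity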); settings: qHTS
In short: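 HepG2 hepatocellular carcinoma cells (1500/well) were treated with compounds for 40 h at 37 °C in complete medium; intracellular ATP was read by CellTiter-Glo luminescence. Data were normalized to DMSO and 100 uM tamoxifen, and AC50 came from Hill fits.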

[5] = Cell Viability - MRC5 (AID 434; calls by dose curve;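 note: potency is the fitted concentration of half-maximal effect; potency reflects cytotoxicity seen as loss of intracellular ATP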); settings: MRC5 lung fibroblast viability, qHTS
In short: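 AC50 values come from Hill-equation fits of intracellular ATP loss, measured by CellTiter-Glo luminescence. Normal lung fibroblasts (MRC5) had 40 hr compound treatment at 37 C, normalized between DMSO and 100 uM tamoxifen.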

[6] = Cell Viability - SK-N-SH (AID 435; calls by dose curve; note: potency is the fitted concentration of half-maximal effect); settings: SK-N-SH neuroblastoma cell viability qHTS
In short: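 SK-N-SH human neuroblastoma cells (1500/well) were exposed to compounds in complete medium for 40 h at 37 °C, and intracellular ATP was then measured by CellTiter-Glo luminescence. AC50 was taken from Hill fits, normalized to DMSO and 100 uM tamoxifen.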

[7] = molecular target: Mitogen-activated protein kinase 10 (Mus musculus) (UniProt Q61831); experiment: JNK3 AlphaScreen Assay (AID 530; active = well fitted curve in either direction with a large enough effect, not every such curve was filed as active;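 note: kinase came from lysate of stimulated human HepG2 cells; signal reports phosphorylation of biotinylated GST-cJun 1-79 at Ser73 with 10 µM ATP; % is set by controls: 0 for no effect and ±100 for the full control effect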); settings: JNK3 lysate, c-Jun phosphorylation; series mostly up to 57.1 µM
In short: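 qHTS titrations with 15 min compound pre-incubation before adding ATP (10 uM final). Read-out: AlphaScreen of Ser73-phosphorylated biotin-GST-cJun using HepG2 lysate JNK3 activated by IL-1β and TNFα.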

[8] = Cell Viability - N2a (AID 540); settings: N2a mouse neuroblastoma cell viability; activity change, negative = cytotoxicity: at 92.2 µM (top of the series);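 note: plate controls were DMSO alone for no effect and tamoxifen control for full effect; nearly all actives have a fitted effect of over 45% in size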
In short: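 CellTiter-Glo ATP luminescence, read 20 min after reagent at room temperature, reported viability following 40 h compound treatment at 37 °C. N2a mouse neuroblastoma cells seeded 1500/well; Hill equation gave AC50.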

[9] = Cell Viability - NIH 3T3 (AID 541); settings: NIH 3T3 cell viability, qHTS; activity change, negative = cytotoxicity: at 92.2 µM (top of the series);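 note: plate controls were DMSO alone for no effect and tamoxifen positive control for full effect; nearly all actives have a fitted effect of over 25% in size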
In short: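 Intracellular ATP (CellTiter-Glo luminescence, 20 min at room temperature) measured after 40 hr compound exposure at 37 °C of 1000 NIH 3T3 mouse fibroblasts/well in complete medium; AC50 derived by Hill-equation modelling of qHTS concentration-response curves.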

[10] = Cell Viability - HUV-EC-C (AID 542); settings: HUV-EC-C endothelial cell viability, qHTS; series mostly up to 92.2 µM; note: % is set by controls: 0 for no effect and ±100 for the full control effect; nearly all actives have a fitted effect of over 35% in size
In short: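 CellTiter-Glo luminescence measured ATP loss in HUV-EC-C cells (1000/well) after 40 hr compound exposure at 37 °C, in complete culture medium. Concentration-response data were Hill-fitted to give AC50.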

[11] = Cell Viability - H-4-II-E (AID 543); settings: H-4-II-E rat hepatoma viability; series mostly up to 92.2 µM; note: % is set by controls: 0 for no effect and ±100 for the full control effect; nearly all actives have a fitted effect of over 35% in size
In short: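 CellTiter-Glo luminescence (intracellular ATP) measured after 40 h compound exposure at 37 °C in H-4-II-E rat hepatoma cells seeded at 1500/well. Values are AC50s fitted with the standard Hill equation.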

[12] = Cell Viability - SH-SY5Y (AID 544); settings: SH-SY5Y neuroblastoma cell viability; viability change, negative = cytotoxic: at 92.2 µM (top of the series); note: nearly all actives have a fitted effect of over 55% in size
In short: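 Cytotoxicity measured via ATP-dependent luciferase luminescence (CellTiter-Glo) following 40 h, 37 °C exposure of 1500 SH-SY5Y cells per well. Concentration-response data were fitted with the standard Hill equation to give AC50.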

[13] = Cell Viability - Renal Proximal Tubule (AID 545); settings: renal proximal tubule cells viability, primary cells of rat origin; series mostly up to 91.7 µM; note: nearly all actives have a fitted effect of over 40% in size
In short: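 Primary rat renal proximal tubule cells (1000/well) were treated with compounds for 40 hr at 37 °C in complete medium. Intracellular ATP was measured by CellTiter-Glo luminescence, and AC50 values came from Hill-equation fits of concentration-response data.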

[14] = Cell Viability - Mesenchymal (AID 546); settings: mesenchymal cells viability, qHTS; series mostly up to 91.7 µM;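 note: cells exposed to compound for 40 hours before reading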
In short: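 CellTiter-Glo luminescence (intracellular ATP, 20 min room temperature) after 40 hr compound exposure at 37 °C of 1000 glomerulus-derived human kidney mesenchymal cells/well; AC50 values obtained by fitting qHTS concentration-response data to the Hill equation.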

[15] = Cellular Toxicity (caspase-3) HepG2 (AID 654); settings: HepG2 caspase-3 activation, luminescence; series mostly up to 92.2 µM;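 note: cells exposed to compound for 16 hours before reading; 0% = DMSO alone and 100% = caspase signal from 100 µM tamoxifen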
In short: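 Caspase 3/7 activation is measured as a luminescence increase (aminoluciferin substrate) after 16 h compound exposure of human hepatocarcinoma HepG2 cells. AC50 values are Hill fits, scaled between DMSO baseline and 100 uM tamoxifen stimulation.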

[16] = Cellular Toxicity (caspase-3) Jurkat (AID 655); settings: Jurkat caspase-3 activation, luminescence; caspase-3 activation: at 92.2 µM (top of the series), DMSO = 0%, tamoxifen = 100%;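 note: cells exposed to compound for 16 h at 37 °C before reading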
In short: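 Jurkat cells (5000/well) in complete medium were treated with compounds for 16 hr at 37 °C, then Caspase-Glo 3/7 luminescence was read after 20 min at room temperature. Data normalized to DMSO (basal) and 100 uM tamoxifen (100%); AC50 from Hill fit.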

[17] = Cellular Toxicity (caspase-3) HUV-EC-C (AID 656); settings: HUV-EC-C cells, caspase-3 activation (apoptosis), vehicle = 0, 100 µM tamoxifen = 100%; series mostly up to 92.2 µM
In short: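 HUV-EC-C endothelial cells, 1000/well, were pre-incubated 5 hr at 37°C, then exposed to compounds for 16 hr at 37°C. Caspase-Glo 3/7 luminescence was read after 20 min at room temperature. AC50 came from Hill fits, normalized to DMSO and 100 uM tamoxifen.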

[18] = Cellular Toxicity (caspase-3) SHSY5Y (AID 657); settings: SH-SY5Y caspase-3 activation, DMSO zero, 10 µM staurosporine = 100%; series mostly up to 91.7 µM
In short: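 SH-SY5Y human neuroblastoma cells (1500/well) were treated with compounds for 16 h at 37 °C, then Caspase-Glo 3/7 luminescence was read after 1 h at room temperature. Data normalized to DMSO and 10 uM staurosporine; AC50 from Hill fits.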

[19] = Cellular Toxicity (caspase-3) BJ (AID 658); settings: BJ fibroblasts, luminescence, normalized: DMSO 0%, staurosporine 100%; series mostly up to 91.7 µM
In short: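 Caspase-Glo 3/7 luminescence, read 1 hr after reagent at room temperature, in normal BJ fibroblasts exposed 16 hours at 37 °C. AC50 values from Hill-equation concentration-response, scaled between DMSO basal and 10 uM staurosporine as 100%.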

[20] = Cellular Toxicity (caspase-3) MRC-5 (AID 659); settings: MRC-5 cells, luminescence, normalized: DMSO 0%, 10 µM staurosporine 100%; series mostly up to 91.7 µM
In short: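 Luminescent Caspase-Glo 3/7 read-out (1 h, room temperature) after a 16 h, 37 °C compound exposure of MRC-5 lung fibroblasts at 1500 cells/well. Concentration-response AC50 from Hill equation; 0% DMSO, 100% 10 uM staurosporine.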

O=[N+]([O-])c1cccc(Cl)c1
inactive: Potency [1] > 92 µM | Potency [2] > 92 µM | Potency [3] > 92 µM | Potency [4] > 92 µM | Potency [5] > 92 µM | Potency [6] > 92 µM | outcome [7] | activity change, negative = cytotoxicity [8] -8.23% | Potency [9] | Potency [10] | Potency [11] | Potency [12] | Potency [13] | Potency [14] | Potency [15] | caspase-3 activation [16] -3.2% | outcome [17] | outcome [18] | outcome [19] | outcome [20]

CC(=O)Nc1ccccc1C
inactive: Potency [1] > 92 µM | Potency [2] > 92 µM | Potency [3] > 92 µM | Potency [4] > 92 µM | Potency [5] > 92 µM | Potency [6] > 92 µM | outcome [7] | activity change, negative = cytotoxicity [8] 2.99% | Potency [9] | Potency [10] | Potency [11] | Potency [12] | Potency [13] | Potency [14] | Potency [15] | caspase-3 activation [16] 1.08% | outcome [17] | outcome [19] | outcome [20]

O=C(O)c1cccc(Cl)c1Cl
inactive: Potency [1] > 92 µM | Potency [2] > 92 µM | Potency [3] > 92 µM | Potency [4] > 92 µM | Potency [5] > 92 µM | Potency [6] > 92 µM | outcome [7] | activity change, negative = cytotoxicity [8] -7.38% | Potency [9] | Potency [10] | Potency [11] | Potency [12] | Potency [13] | Potency [14] | Potency [15] | caspase-3 activation [16] 0.107% | outcome [17] | outcome [18] | outcome [19] | outcome [20]

CC(C)(C)OC=O
inactive: Potency [1] > 92 µM | Potency [2] > 92 µM | Potency [3] > 92 µM | Potency [4] > 92 µM | Potency [5] > 92 µM | Potency [6] > 92 µM | outcome [7] | activity change, negative = cytotoxicity [8] -8.52% | Potency [9] | Potency [10] | Potency [11] | Potency [12] | Potency [13] | Potency [14] | Potency [15] | caspase-3 activation [16] -1.27% | outcome [17] | outcome [18] | outcome [19] | outcome [20]

CC#N
inactive: Potency [1] > 92 µM | Potency [2] > 92 µM | Potency [3] > 92 µM | Potency [4] > 92 µM | Potency [5] > 92 µM | Potency [6] > 92 µM | outcome [7] | activity change, negative = cytotoxicity [8] 0.749% | Potency [9] | Potency [10] | Potency [11] | Potency [12] | Potency [13] | Potency [14] | Potency [15] | caspase-3 activation [16] 1.05% | outcome [17] | outcome [18] | outcome [19] | outcome [20]

Cc1ccc(CO)cc1
inactive: Potency [1] > 92 µM | Potency [2] > 92 µM | Potency [3] > 92 µM | Potency [4] > 92 µM | Potency [5] > 92 µM | Potency [6] > 92 µM | outcome [7] | activity change, negative = cytotoxicity [8] -2.9% | Potency [9] | Potency [10] | Potency [11] | Potency [12] | Potency [13] | Potency [14] | Potency [15] | caspase-3 activation [16] 2.2% | outcome [17] | outcome [18] | outcome [19] | outcome [20]

CNC(=O)c1ccccc1
inactive: Potency [1] > 92 µM | Potency [2] > 92 µM | Potency [3] > 92 µM | Potency [4] > 92 µM | Potency [5] > 92 µM | Potency [6] > 92 µM | outcome [7] | activity change, negative = cytotoxicity [8] -4.58% | Potency [9] | Potency [10] | Potency [11] | Potency [12] | Potency [13] | Potency [14] | Potency [15] | caspase-3 activation [16] 0.307% | outcome [17] | outcome [19] | outcome [20]

CC(C)CCOC(=O)/C=C/c1ccccc1
inactive: Potency [1] > 92 µM | Potency [2] > 92 µM | Potency [3] > 92 µM | Potency [4] > 92 µM | Potency [5] > 92 µM | Potency [6] > 92 µM | outcome [7] | activity change, negative = cytotoxicity [8] 1.5% | Potency [9] | Potency [10] | Potency [11] | Potency [12] | Potency [13] | Potency [14] | Potency [15] | caspase-3 activation [16] 0.824% | outcome [17] | outcome [18] | outcome [19] | outcome [20]

Cc1cc(C2(c3cc(C)c(O)cc3C)OS(=O)(=O)c3ccccc32)c(C)cc1O
inactive: Potency [1] > 92 µM | Potency [2] > 92 µM | Potency [3] > 92 µM | Potency [4] > 92 µM | Potency [5] > 92 µM | Potency [6] > 92 µM | outcome [7] | activity change, negative = cytotoxicity [8] -2.09% | Potency [9] | Potency [10] | Potency [11] | Potency [12] | Potency [13] | Potency [14] | Potency [15] | caspase-3 activation [16] 2.78% | outcome [17] | outcome [18] | outcome [20]

Cc1cc(C)c(N)cc1C
inactive: Potency [1] > 92 µM | Potency [2] > 92 µM | Potency [3] > 92 µM | Potency [4] > 92 µM | Potency [5] > 92 µM | Potency [6] > 92 µM | outcome [7] | activity change, negative = cytotoxicity [8] -1.04% | Potency [9] | Potency [10] | Potency [11] | Potency [12] | Potency [13] | Potency [14] | Potency [15] | caspase-3 activation [16] -1.78% | outcome [17] | outcome [18] | outcome [19] | outcome [20]

CCOCCO
inactive: Potency [1] > 92 µM | Potency [2] > 92 µM | Potency [3] > 92 µM | Potency [4] > 92 µM | Potency [5] > 92 µM | Potency [6] > 92 µM | outcome [7] | activity change, negative = cytotoxicity [8] -17.9% | Potency [9] | Potency [10] | Potency [11] | Potency [12] | Potency [13] | Potency [14] | Potency [15] | caspase-3 activation [16] 0.459% | outcome [17] | outcome [19] | outcome [20]
